# pPAFAH FP inh = pPAFAH enzyme inhibitors, primary screen, biochemical, fluorescence polarization, human; recombinant pPAFAH, FP-rhodamine probe fluorescence polarization; 1.5% of 330,000 active; inhibition, % at 3.39 µM; Platelet-activating factor acetylhydrolase (Homo sapiens), Q13093;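 active = inhibition above the mean inhibition across the screen plus 3 SD, cut at about 25% in these data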;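 also: inhibitors block binding of the rhodamine activity-based probe so polarization drops; 0% = enzyme with DMSO and 100% = wells lacking pPAFAH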
# PAFAH1B2 inh = PAFAH1B2 enzyme inhibitors, primary screen, biochemical, fluorescence polarization, human; Platelet-activating factor acetylhydrolase IB subunit alpha2 (Homo sapiens), P68402; recombinant PAFAH1B2, FP-rhodamine activity probe; inhibition, % at 3.39 µM; 1.2% of 340,000 active; AID 492953, 2010;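 active = inhibition above the mean of all tested compounds plus 3 SD, cut at about 24% in these data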;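 also: 0% = enzyme with DMSO and 100% = wells lacking PAFAH1B2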
# Target sequence (P68402 whole entry, looked up): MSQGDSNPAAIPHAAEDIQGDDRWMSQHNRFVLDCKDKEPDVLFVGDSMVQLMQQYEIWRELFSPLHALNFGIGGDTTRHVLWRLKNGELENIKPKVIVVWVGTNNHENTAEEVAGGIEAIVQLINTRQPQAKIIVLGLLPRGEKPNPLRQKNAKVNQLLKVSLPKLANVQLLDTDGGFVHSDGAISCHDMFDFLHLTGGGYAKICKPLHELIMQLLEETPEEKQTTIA
# PP5 inh = PP5 phosphatase inhibitors, primary screen, biochemical, fluorescence | inhibition, % at 6.7 µM | 0.18% of 320,000 active | AID 1987, 2009 | Serine/threonine-protein phosphatase 5 (Homo sapiens), P53041 | purified PP5c, OMFP substrate fluorescence;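 active = inhibition above the campaign's mean inhibition across all tested compounds plus 3 SD, cut at about 9.5% in these data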;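 also: 0% = DMSO only and 100% = 100 µM cantharidin control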
# PAFAH2 FP inh = PAFAH2 enzyme inhibitors, primary screen, biochemical, fluorescence polarization, human; AID 492956, 2010; recombinant PAFAH2, FP-rhodamine activity probe; 0.99% of 340,000 active; inhibition, % at 3.39 µM; Platelet-activating factor acetylhydrolase 2, cytoplasmic (Homo sapiens), Q99487;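 active = inhibition above the mean over all tested compounds plus 3 SD, cut at about 30% in these data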;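 also: inhibitors block probe labeling of enzyme so polarization drops; 0% = enzyme with DMSO and 100% = wells lacking PAFAH2 protein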
# PP1 counter = PP1-alpha phosphatase inhibitors, primary screen, counter-screen for PP5 inhibitor project, biochemical, fluorescence, OMFP substrate, single point. purified PP1alpha. inhibition, % at 6.7 µM. 0.9% of 320,000 active. AID 2235, 2010;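 active = inhibition above the mean inhibition of all tested compounds plus 3 SD, computed separately for each screening campaign, cut at about 15% in these data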
# Target sequence (P62136 whole entry, looked up): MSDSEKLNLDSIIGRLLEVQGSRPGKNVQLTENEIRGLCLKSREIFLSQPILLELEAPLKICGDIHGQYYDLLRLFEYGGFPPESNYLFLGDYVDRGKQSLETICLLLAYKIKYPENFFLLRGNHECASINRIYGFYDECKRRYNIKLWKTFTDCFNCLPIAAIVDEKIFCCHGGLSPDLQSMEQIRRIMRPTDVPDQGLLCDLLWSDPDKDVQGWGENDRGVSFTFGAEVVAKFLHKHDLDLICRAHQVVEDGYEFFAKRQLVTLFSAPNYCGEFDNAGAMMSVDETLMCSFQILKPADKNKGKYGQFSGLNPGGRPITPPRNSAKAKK
# PAFAH1B3 inh = PAFAH1B3 enzyme inhibitors, primary screen, biochemical, fluorescence polarization, human. 0.28% of 340,000 active. Platelet-activating factor acetylhydrolase IB subunit alpha1 (Homo sapiens), Q15102. inhibition, % at 3.39 µM. recombinant PAFAH1B3, FP-rhodamine probe;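 active = inhibition above the screen-wide average of all tested compounds plus 3 SD, cut at about 25% in these data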;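 also: 0% = enzyme with DMSO only and 100% = wells lacking PAFAH1B3 protein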
# pPAFAH FP conf = pPAFAH (PLA2G7) enzyme inhibitors, confirmation, biochemical, fluorescence polarization, human; shares compounds with pPAFAH FP inh; recombinant pPAFAH, FP-Rh probe fluorescence polarization; inhibition, % at 3.39 µM; 72% of 2,300 active;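 active = mean inhibition of the triplicate above the hit cutoff set for the earlier primary screen, cut at about 25% in these data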;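 also: 0% = enzyme with DMSO and 100% = wells lacking pPAFAH enzyme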
# * hit, by the source's call; i = inactive; . = no result given. An excerpt weighted towards active compounds, which were near 3.4% of everything screened.
SMILES,pPAFAH FP inh,PAFAH1B2 inh,PP5 inh,PAFAH2 FP inh,PP1 counter,PAFAH1B3 inh,pPAFAH FP conf
CN(CCO)c1ccc(C=NNc2ccc([N+](=O)[O-])cc2S(=O)(=O)Nc2ccccc2C(=O)O)cc1,49*,.,.,.,.,.,55*
C=CCOc1ccc(C(=O)c2ccccc2)c(OCC(=O)NC2(C#N)CCCC2)c1,35*,-3,1,6,7,1,20
CCN1CCN(C(=S)Nc2ccsc2C(=O)OC)CC1,60*,4,3,0,-7,7,4
COC(=O)c1ccc(NC(=O)CN2C(=O)CC(C)S(=O)(=O)c3ccccc32)cc1 (stereo unspecified),4,0,3,0,0,11,.
COc1cc(CNc2ccc(O)cc2)cc(Br)c1OCc1ccccc1F,39*,10,8,7,9,10,8
COC(=O)c1ccc(CNS(=O)(=O)c2ccc3ccccc3c2)cc1,0,7,3,-21,3,-2,.
Cc1ccc(Oc2coc3cc(OC(=O)c4cccs4)ccc3c2=O)cc1,4,7,2,-8,15,-3,.
COc1ccc2nc(SCC(=O)NC3CCCC3)c(C)cc2c1,6,2,1,6,4,3,.
O=C(OCc1cc(=O)n2ccsc2n1)c1ccccc1NCCO,74*,4,.,4,.,4,4
O=C(COC(=O)c1cccs1)NC12CC3CC(CC(C3)C1)C2,3,-3,1,2,-2,1,.
COc1cc(C2CC(=O)N3CN(Cc4ccco4)CSC3=C2C#N)ccc1OCc1ccccc1 (stereo unspecified),36*,-1,0,5,8,0,11
COc1ccc(NC(=O)CSc2sc3c(O)cc(=O)[nH]c3c2C#N)c(OC)c1,36*,9,1,23,13,13,14
CCCCN1C(=O)C(=O)N(CC(=O)c2ccc3c(c2)CCCC3)C1=O,-1,13,2,2,1,7,.
CC(C)c1ccc(NC(=O)COC(=O)c2nn(C)c(=O)c3ccccc23)cc1,-6,-1,.,0,.,2,.
COc1ccc(CNC(=O)CC23CC4CC(CC(C4)C2)C3)cc1,0,9,1,2,3,3,.
O=C(CCCSc1ccccc1)Nc1nc(-c2ccco2)c(-c2ccco2)s1,56*,-2,2,6,9,3,23
Cc1cc(/C=C2\C(=N)N3N=C(c4ccco4)SC3=NC2=O)c(C)n1Cc1ccccc1,36*,36*,1,16,15,13,70*
O=C(O)c1ccccc1Nc1cccc(OCc2ccc3ccccc3n2)c1,36*,9,2,11,13,7,31*
Cc1nn(-c2ccccc2)c(Cl)c1/C=C1\SC(=S)NC1=O,-31,2,3,17,9,2,.
N#Cc1c([N+](=O)[O-])cc([N+](=O)[O-])cc1S(=O)(=O)Cc1ccccc1,8,9,0,5,5,24,.
O=C(Cc1c(F)cccc1Cl)N1CCN(S(=O)(=O)c2cccc(F)c2)CC1,7,3,0,3,-4,1,.
NC(=O)COC(=O)c1cccc(S(=O)(=O)N2CCN(c3ccccc3)CC2)c1,2,8,1,1,-4,7,.
COc1ccc(C)cc1NC(=O)NNC(=O)c1cc2ccccc2cc1O,48*,8,1,3,3,34*,52*
C=CCCC(=O)Nc1nc(C)c(-c2csc(Nc3cccc(OC)c3)n2)s1,11,3,4,6,4,15,.
COc1ccc(N2C(=NC(=O)C(C)Oc3ccccc3)SC3CS(=O)(=O)CC32)cc1 (stereo unspecified),4,2,1,6,-1,-4,.
SMILES,pPAFAH FP inh,PAFAH1B2 inh,PP5 inh,PAFAH2 FP inh,PP1 counter,PAFAH1B3 inh,pPAFAH FP conf
CN(C)c1ccc(N2C(=O)CSC2=S)cc1,37*,-3,0,-9,2,-10,0
COc1ccc([N+](=O)[O-])cc1N(CC(=O)N1CCN(Cc2ccccc2)CC1)S(C)(=O)=O,-1,2,1,-4,-4,14,.
CCCCC(=Nc1ccc(N)cc1)C1=C(O)C(C(=O)OC)C(C)(C)CC1=O (stereo unspecified),38*,10,2,10,8,14,8
C=CCN=C(NC#N)SCC(=O)c1cccc(OC)c1,61*,4,4,0,-1,16,10
Cc1ccc(OCc2cc(C(=O)N(C)Cc3cnc4ccccn34)no2)cc1C,5,6,0,-6,4,-1,.
CCOc1ccccc1N1CC(C(=O)Nc2cc(S(=O)(=O)N3CCOCC3)ccc2OC(C)C)CC1=O (stereo unspecified),.,2,.,-1,.,8,.
COc1ccc(S(=O)(=O)N2CCOCC2)cc1NC(=O)COc1ccc(C(C)=O)cc1OC,.,0,.,4,.,5,.
CCn1c(=O)cc(SCC(=O)N(C)Cc2ccccc2)c2ccccc21,10,4,-3,10,-4,3,.
CC(OC(=O)c1ccc(Cl)cc1)C(=O)NCc1ccc2c(c1)OCO2 (stereo unspecified),54*,5,-1,7,-5,7,2
O=C(COc1ccccc1Cl)Nc1cc(Cl)ccc1O,.,1,.,-4,.,1,.
O=C1CC(N(O)c2ccccc2)C(=O)N1c1cc(Cl)cc(Cl)c1 (stereo unspecified),51*,7,3,-4,1,6,8
Cc1[nH]nc(-c2cccnc2)c1N=NN(C)C,.,-2,.,-2,.,7,.
Cc1cc(/C=N/Nc2ccc([N+](=O)[O-])cn2)c(C)n1-c1ccc(C(=O)O)cc1,54*,-1,3,8,-1,11,18
COc1ccc(-n2cc(-c3ccccc3)c3c(NCCCN4CCOCC4)ncnc32)cc1,35*,4,0,-8,0,-3,18
Cc1ccc(Cl)c(NC(=O)CN2CCNC(=O)C2)c1Cl,-2,-2,1,-4,-7,9,.
COc1ccc(-c2cc(C(=O)NN)n(-c3ccccc3)n2)cc1,-11,2,-2,1,6,5,.
Cc1cc(C(=O)CSc2nc(N)cc(=O)[nH]2)c(C)n1CCc1ccc(F)cc1,61*,-4,2,-9,6,-12,62*
